# From the supplement of paper PMC12350171
# Structures can show the parent of a compound that is named as a salt. A number with no mark means an inactive call.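 The calls were made as follows: active = normalised median growth AUC below 0.1 of DMSO control; inactive = AUC 0.1 or higher.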
# Test system: P. vulgatus RND KO
# Test: growth AUC normalised to DMSO control (median) (fraction of control); higher = less growth inhibition, active = hit call of the paper
# Conditions: 20 µM
# Method in brief: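 After two overnight anaerobic passages, strains were inoculated at OD578 0.01 into mGAM in 96-well plates containing approved-drug library compounds at 20 μM and 1% DMSO. Growth was followed by reading OD578 hourly for 24 h within an anaerobic incubator. Area under the curve, taken by the trapezoidal rule up to the start of stationary phase, was normalised to same-plate vehicle wells, and the median of three biological replicates is listed.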
# 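Also: active when median AUC fell below 0.1.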
row,SMILES,growth AUC normalised to DMSO control
1,Cn1c(=O)c2c(ncn2CC(O)CO)n(C)c1=O (stereo not given) [Diprophylline],1
2,CC(C)(C)NC[C@@H](O)COc1cccc2c1CCCC2=O [(+) Levobunolol hydrochloride],0.999
3,C[C@]12CCC(=O)C=C1CC[C@@H]1[C@@H]2[C@@H](O)C[C@@]2(C)[C@H]1CC[C@]2(O)C(=O)CO [Hydrocortisone],0.98
4,C#Cc1cccc(Nc2ncnc3cc(OCCOC)c(OCCOC)cc23)c1 [Erlotinib],0.967
5,O=C1CCC(N2C(=O)c3ccccc3C2=O)C(=O)N1 (stereo not given) [Thalidomide],0.999
6,CCOC(=O)C1=C(COCCN)NC(C)=C(C(=O)OC)C1c1ccccc1Cl (stereo not given) [Amlodipine],1.02
7,COc1ccc(CN(CCN(C)C)c2ccccn2)cc1 [Pyrilamine maleate],0.986
8,CN1CCCC(CC2c3ccccc3Sc3ccccc32)C1 (stereo not given) [Metixene hydrochloride],0.774
9,CC(C)/N=c1\cc2n(-c3ccc(Cl)cc3)c3ccccc3nc-2cc1Nc1ccc(Cl)cc1 [Clofazimine],0.0291 (active)
10,NC(N)=Nc1nc(CSCC/C(N)=N/S(N)(=O)=O)cs1 [Famotidine],1.01
11,O=C1c2ccccc2C(=O)C1c1ccccc1 [Phenindione],0.997
12,CN1CCN2c3ccccc3Cc3ccccc3C2C1 (stereo not given) [Mianserine hydrochloride],1.03
13,CCN1C(=O)NC(c2ccccc2)C1=O (stereo not given) [Ethotoin],1
14,CC(=O)OCC(=O)[C@@]12OC3(CCCC3)O[C@@H]1C[C@H]1[C@@H]3CCC4=CC(=O)C=C[C@]4(C)[C@@]3(F)[C@@H](O)C[C@@]12C [Amcinonide],0.993
15,CCc1cccc(CC)c1NC(=O)CN(CC(=O)O)CC(=O)O [Etifenin],0.998
16,COc1ccc(C(Cl)=C(c2ccc(OC)cc2)c2ccc(OC)cc2)cc1 [Chlorotrianisene],0.96
17,CC(=O)c1ccc2c(c1)N(CCCN(C)C)c1ccccc1S2 [Acetopromazine maleate salt],0.984
18,CCN1CCCC(OC(=O)C(c2ccccc2)c2ccccc2)C1 (stereo not given) [Piperidolate hydrochloride],1.03
19,CCCCOc1ccc(CC(=O)NO)cc1 [Bufexamac],1.01
20,NC[C@@H]1O[C@H](O[C@H]2[C@@H](O)[C@H](O[C@@H]3[C@@H](O)[C@H](N)C[C@H](N)[C@H]3O[C@H]3O[C@H](CN)[C@@H](O)[C@H](O)[C@H]3N)O[C@@H]2CO)[C@H](N)[C@@H](O)[C@@H]1O [Neomycin sulfate],1.02

row,SMILES,growth AUC normalised to DMSO control
1,COc1cc(C(=O)OCCCN2CCCN(CCCOC(=O)c3cc(OC)c(OC)c(OC)c3)CC2)cc(OC)c1OC [Dilazep dihydrochloride],0.993
2,NC1CCN(c2c(F)cc3c(=O)c(C(=O)O)cn(C4CC4)c3c2Cl)C1 (stereo not given) [Clinafloxacin],0.0165 (active)
3,CC(=O)O[C@H]1C[C@@]2(C)[C@@H](C[C@@H](O)[C@H]3[C@@]4(C)CC[C@@H](O)[C@@H](C)[C@@H]4CC[C@@]32C)/C1=C(\CCC=C(C)C)C(=O)O [Fusidic acid sodium salt],0.0166 (active)
4,c1cnc(N2CCN(Cc3ccc4c(c3)OCO4)CC2)nc1 [Piribedil],1.07
5,O=C(CCCCC(=O)Nc1c(I)cc(I)c(C(=O)O)c1I)Nc1c(I)cc(I)c(C(=O)O)c1I [Iodipamide],1.01
6,COc1ccc2c(c1)C(=O)N(CCc1ccc(S(=O)(=O)NC(=O)NC3CCCCC3)cc1)C(=O)C2(C)C [Gliquidone],0.994
7,CC1(C)S[C@@H]2[C@H](NC(=O)[C@H](C(=O)O)c3ccsc3)C(=O)N2[C@H]1C(=O)O [Ticarcillin sodium],0.00834 (active)
8,CCOC(=O)/C=C(C)/C=C/C=C(C)/C=C/c1c(C)cc(OC)c(C)c1C [Etretinate],1.03
9,O=C(O)COCCN1CCN(C(c2ccccc2)c2ccc(Cl)cc2)CC1 (stereo not given) [Cetirizine dihydrochloride],1
10,CCN(CC)C(C)CN1c2ccccc2Sc2ccccc21 (stereo not given) [Ethopropazine hydrochloride],0.272
11,Cc1scc2c1N(C(=O)CN1CCN(C)CC1)c1ccccc1NC2=O [Telenzepine dihydrochloride],0.995
12,CCCCN(CCCC)CCC(O)c1cc2c(Cl)cc(Cl)cc2c2cc(C(F)(F)F)ccc12 (stereo not given) [Halofantrine hydrochloride],1.06
13,CCN1CCCC1CNC(=O)c1cc(S(=O)(=O)CC)c(N)cc1OC (stereo not given) [Amisulpride],1.02
14,Clc1ccc(CCC(Cn2ccnc2)Sc2c(Cl)cccc2Cl)cc1 (stereo not given) [Butoconazole nitrate],0.998
15,CCn1nc(C(=O)O)c(=O)c2cc3c(cc21)OCO3 [Cinoxacin],1
16,CCC1(c2ccccc2)NC(=O)N(C)C1=O (stereo not given) [Mephenytoin],1
17,CCCN(CCC)C(=O)C(CCC(=O)O)NC(=O)c1ccccc1 (stereo not given) [Proglumide],1.02
18,O=C1NCC2(CCN(CCc3ccccc3)CC2)O1 [Fenspiride hydrochloride],0.988
19,CC(c1cc2ccccc2s1)N(O)C(N)=O (stereo not given) [Zileuton],1.01
20,c1ccc2c(c1)CCCC2C1=NCCN1 (stereo not given) [Tetrahydrozoline hydrochloride],0.997
